# Screening data: PubChem BioAssay, several laboratories
# VLA-4 inh – inhibition in a human VLA-4 binding assay; AID 2557; inhibition, % (about 7 µM as worked out from the volumes in the protocol); P13612; VLA-4 expressing cells, ligand binding flow cytometry; 330,000 tested, 0.2% active; in the data active means inhibition above about 50%
# CendR NRP1 mod – NRP-1/CendR interaction modulation; inhibition, % at 25 µM; O14786; AID 602438; FAM-RPARPAR peptide binding to NRP-1, fluorescence polarization; 360,000 tested, 0.85% active;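 active means inhibition or corrected inhibition above about 18%, plus a signal ratio from 0.5 to 1.5, limit read from the data, passing the limit was not always enough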
# beta cell repl – MIN6 beta-cell proliferation induction. MIN6 cells proliferation, ATPlite luminescence, 48 h; cells starved in 0.2% serum; 100% = growth in 10% serum. proliferation, % at 10 µM. 330,000 tested, 0.29% active. AID 2380;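 active means compounds whose signal lies at least 3.5 SD above the mean of all wells on their plate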;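 further: 0% = DMSO-treated cells in low-serum medium and 100% = 10% serum control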
# A3A deaminase – inhibitors of human APOBEC3A DNA deaminase. 330,000 tested, 0.41% active. P31941. recombinant A3A, FAM/TAMRA ssDNA deamination fluorescence. inhibition, % at 20 µM. AID 493011;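 active means at least 40% inhibition at 20 µM here, with at most 30% in a related deaminase screen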;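 further: plate controls were A3A with DMSO for no effect and wells lacking A3A enzyme for full effect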
# Target sequence (P31941 whole entry, looked up): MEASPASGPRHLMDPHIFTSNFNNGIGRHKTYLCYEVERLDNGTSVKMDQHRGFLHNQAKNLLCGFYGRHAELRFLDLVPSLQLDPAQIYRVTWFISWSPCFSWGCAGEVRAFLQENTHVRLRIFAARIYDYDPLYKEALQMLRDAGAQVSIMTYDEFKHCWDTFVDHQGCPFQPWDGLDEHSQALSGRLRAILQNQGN
# A3G deaminase – APOBEC3G (human) deaminase inhibition. Q9HC16. recombinant A3G, ssDNA deamination FAM/TAMRA fluorescence. inhibition, % at 20 µM. 330,000 tested, 0.28% active;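 active means inhibition of at least 40% at 20 µM, with no more than 30% in the related APOBEC3A deaminase screen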;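 further: plate controls were DMSO wells with A3G for no effect and wells lacking A3G enzyme for full effect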
# Target sequence (Q9HC16 whole entry, looked up): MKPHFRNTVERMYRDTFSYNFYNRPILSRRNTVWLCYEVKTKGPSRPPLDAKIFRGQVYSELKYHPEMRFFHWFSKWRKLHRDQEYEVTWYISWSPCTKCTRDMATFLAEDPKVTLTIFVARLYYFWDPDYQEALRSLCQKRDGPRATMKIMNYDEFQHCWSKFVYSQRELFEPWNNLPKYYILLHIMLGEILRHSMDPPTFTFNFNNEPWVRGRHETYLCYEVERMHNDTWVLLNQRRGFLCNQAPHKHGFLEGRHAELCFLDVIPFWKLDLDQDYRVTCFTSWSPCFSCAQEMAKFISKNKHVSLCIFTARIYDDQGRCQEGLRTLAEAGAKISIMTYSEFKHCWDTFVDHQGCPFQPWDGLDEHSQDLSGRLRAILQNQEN
# APOBEC3G confirm – APOBEC3G (human) deaminase inhibition, confirmed; shares compounds with A3G deaminase; recombinant A3G ssDNA deaminase, UDG/FAM-TAMRA fluorescence; inhibition, % at 20 µM; 890 tested, 72% active;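 active means inhibition reaching a set limit in any replicate at 20 µM, the limit being 80% of the first screen's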
# UDG ctr A3G – E. coli UDG inhibition in APOBEC3G counter-screen | shares compounds with A3G deaminase | UDG counterscreen, FAM/TAMRA oligo fluorescence | inhibition, % at 20 µM | 710 tested, under 10 active;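 active means compounds giving 40% or more inhibition at 20 µM in any one of the three replicates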;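 further: plate controls were DMSO wells with UDG and oligo for no effect and DMSO wells lacking both for full effect; inhibitors lower the FAM signal released by uracil excision and alkaline cleavage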
# Numbers without * were called inactive; / = not tested or not shown. A selection: hits, their analogues and other compounds. The true share with any hit is near 1.8%.
SMILES,VLA-4 inh,CendR NRP1 mod,beta cell repl,A3A deaminase,A3G deaminase,APOBEC3G confirm,UDG ctr A3G
Fc1ccccc1N1CCN(c2ncnc3[nH]ncc23)CC1,0,4,0,0,0,/,/
O=C(NC(=S)NNC(=O)c1ccccc1[N+](=O)[O-])c1ccccc1,-11,7,-2,-4,46*,31*,3
CCCCn1c(-c2ccc([N+](=O)[O-])cc2)n[nH]c1=S,1,6,-5,-17,48*,76*,2
COc1cccc(CNC(=O)CCCN2C(=O)C(c3ccccc3)Oc3cccnc32)c1OC (centres undefined),10,-9,5,-4,0,/,/
Cc1cc(NC(=O)CSc2nc3ccccc3c(=O)n2Cc2ccccc2)no1,15,8,2,-5,-7,/,/
COc1ccccc1Cc1c(C2CCCCC2)nc2ccc(Cl)cn12,/,6,/,/,/,/,/
COc1ccc(/C=N/n2c(-c3cc(C)[nH]n3)n[nH]c2=S)cc1OC,21,5,-2,-1,43*,63*,0
CCc1cc(=O)oc2cc(OCC(=O)N3CCC[C@H]3C(=O)O)ccc12,-4,6,-1,-4,-10,/,/
COc1ccc(N(C(=O)c2cccnc2)S(=O)(=O)c2cccc([N+](=O)[O-])c2)cc1,2,0,-2,-2,-5,/,/
NC(=S)N=Nc1ccc(NN=C(N)N)cc1,-12,17,-3,6,45*,46*,/
CC(/C=N/n1c(-c2cc(C)[nH]n2)n[nH]c1=S)=C\c1ccccc1,4,-5,-1,2,44*,26,/
CCC(=O)NC(=S)NNC(=O)c1ccccc1[N+](=O)[O-],7,7,4,-5,61*,2,-5
COc1cccc(CN2CCN(Cc3[nH]c4ccccc4c3C)CC2CCO)c1 (centres undefined),-2,-2,0,-2,51*,-8,-8
O=C(Nc1ccnn1C1CCN(C(=O)c2ccc(F)c(Cl)c2)CC1)C1CC1,3,9,-1,-2,0,/,/
CC(/C=N/n1c(-c2n[nH]c3c2CCC3)n[nH]c1=S)=C\c1ccco1,32,-10,-2,15,55*,68*,-3
N#CC1=C2SCN(c3ccccc3)CN2C(=O)CC1c1c(Cl)cccc1Cl (centres undefined),-6,-7,-1,-8,59*,65*,1
COc1ccc(N2C(=O)/C(=C/c3cccs3)NC2=S)cc1,14,-2,-5,1,60*,39*,4
COc1ccc(C2=CC3=C(Br)C(=O)C(C)(OC(=O)C4CCCC4)C(=O)C3=CO2)cc1 (centres undefined),-10,-22,-1,13,1,/,/
CCc1cc(=O)[nH]c(SCC(=O)N2CCCC2)n1,-20,-12,5,-4,-11,/,/
CCC(CC)C(=O)c1c[nH]c(C(=O)N2CCN(c3ccc(OC)cc3)CC2)c1,5,6,-1,-6,48*,-2,-5
CCC(NC(=S)NC1CCCCC1)c1ccc(C)cc1 (centres undefined),8,7,-5,-2,-5,/,/
N#Cc1c(N)sc(=S)c2c1CCCC2,-7,-13,-1,24,47*,25,/
CCCn1c(-c2ccc(F)cc2)n[nH]c1=S,11,-17,-1,-5,36,/,/
O=C1C(=O)N(CCCO)C(c2ccc(Br)cc2)/C1=C(\O)c1ccc(Br)cc1 (centres undefined),10,-12,-2,-4,2,/,/
CC(C)(C)C1CCC2(CC1)NC(=S)N(c1ccccc1)N2 (centres undefined),3,-9,-3,-1,49*,-9,-1
SMILES,VLA-4 inh,CendR NRP1 mod,beta cell repl,A3A deaminase,A3G deaminase,APOBEC3G confirm,UDG ctr A3G
Cc1cc(-c2csc(N)n2)c(C)n1C,-7,10,-1,7,44*,17*,-3
CCN(CC)S(=O)(=O)c1cccc(-c2n[nH]c(=S)n2C)c1,-3,7,1,-3,46*,69*,0
COc1ccc(Cc2n[nH]c(=S)n2N)cc1OC,1,5,2,1,61*,58*,0
CC1CCCC(C)N1C(=O)CNCc1ccc2c(c1)OCO2 (centres undefined),0,1,0,1,-2,/,/
COc1ccc(S(=O)(=O)N(C)C[C@@H]2Oc3c(NS(=O)(=O)c4cn(C)cn4)cccc3C(=O)N([C@@H](C)CO)C[C@@H]2C)cc1,-4,-16,1,-2,-9,/,/
C=C(C)C(=O)Nc1cccc(C2=NOC3(C2)C[C@@H](C(N)=O)N(C(=O)[C@H]2CCC(=O)N2)C3)c1 (some centres undefined),-13,-21,-5,4,43*,46*,-5
COc1cc(OC)c(C2CC(=O)N3CN(c4ccccc4)CSC3=C2C#N)cc1OC (centres undefined),15,-12,1,-4,25,/,/
CCOC(=O)CC(=O)c1[nH]c(C)c(C(=O)OCC)c1C,14,4,-2,1,-3,/,/
CC1(CCc2ccccc2)NC(=S)N(c2ccc(Cl)cc2)N1 (centres undefined),3,5,0,1,57*,12,/
CC(=O)Nc1ccc(S(=O)(=O)NNc2cccc(C)c2)cc1,-5,5,-2,3,61*,62*,-3
Cc1nc(N)c(C#N)c(-c2cccnc2)c1-c1ccccc1,-2,1,0,-1,-7,/,/
COc1cc2cc(C(C)(C)O)oc(=O)c2cc1OC,18,4,1,0,-12,/,/
COc1ccc(Cl)cc1NC(=O)CCCn1c(=O)c2cccn2c2cccnc21,/,-4,/,/,/,/,/
CCn1c(CCCCc2n[nH]c(=S)n2CC)n[nH]c1=S,0,-6,-2,-1,47*,88*,6
CCN(c1c(C)n(C)n(-c2ccccc2)c1=O)S(C)(=O)=O,5,10,1,-1,-2,/,/
Cc1cc(Cl)ccc1N=c1ssnc1Cl,6,14,-6,2,61*,62*,-4
CC1CCN(C(=O)C2CCC(CNS(=O)(=O)c3cccc4cccnc34)CC2)CC1 (centres undefined),-10,-3,-4,0,-5,/,/
O=C(Nc1ccc(N2CCOCC2)c(S(=O)(=O)Nc2ccc(Cl)cc2)c1)c1cnccn1,-1,0,-4,0,46*,60*,-3
COc1cccc(/C=N/n2c(-c3cc(C)[nH]n3)n[nH]c2=S)c1OC,12,8,-2,-3,43*,85*,-4
COCCN=C1N[C@@H](c2ccccc2)C(C(=O)OC)=C(C)N1Cc1ccccc1,24,-2,-4,33,8,/,/
Cc1cccc(OCC(=O)Nc2sc3c(c2C#N)CCC3)c1,-4,6,-1,4,-2,/,/
CCN(CC)S(=O)(=O)c1ccc2c(c1)nc(SCC(=O)N1CCOCC1)n2-c1ccccc1OC,-7,4,-4,7,44*,0,/
